The full ranking holds about 110,000 compounds; the median of “z-score” is about -0.1, and the highest 2% start at about 2. The sample holds the highest values, similar compounds and a random draw of the others, so the mix is not that of the screen. Activity calls are given as the source filed them.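 The calls were made as follows: active = z-score in the third read window above 3 or below -3; inactive = the rest.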

The target in the assay is Metabotropic glutamate receptor 8 (Rattus norvegicus) (UniProt P70579). Nature of the assay: rat mGluR8 modulators via GIRK flux, primary screen, cell-based, thallium flux, HTS (AID 488969). The note with it: HEK293 rat mGluR8, GIRK (G protein-gated inwardly rectifying potassium channel) thallium flux, FluoZin2; at 10 µM; stronger effect = higher value; submaximal glutamate (EC20) added with thallium.
Chain of Metabotropic glutamate receptor 8 (Rattus norvegicus) (P70579 whole entry, looked up): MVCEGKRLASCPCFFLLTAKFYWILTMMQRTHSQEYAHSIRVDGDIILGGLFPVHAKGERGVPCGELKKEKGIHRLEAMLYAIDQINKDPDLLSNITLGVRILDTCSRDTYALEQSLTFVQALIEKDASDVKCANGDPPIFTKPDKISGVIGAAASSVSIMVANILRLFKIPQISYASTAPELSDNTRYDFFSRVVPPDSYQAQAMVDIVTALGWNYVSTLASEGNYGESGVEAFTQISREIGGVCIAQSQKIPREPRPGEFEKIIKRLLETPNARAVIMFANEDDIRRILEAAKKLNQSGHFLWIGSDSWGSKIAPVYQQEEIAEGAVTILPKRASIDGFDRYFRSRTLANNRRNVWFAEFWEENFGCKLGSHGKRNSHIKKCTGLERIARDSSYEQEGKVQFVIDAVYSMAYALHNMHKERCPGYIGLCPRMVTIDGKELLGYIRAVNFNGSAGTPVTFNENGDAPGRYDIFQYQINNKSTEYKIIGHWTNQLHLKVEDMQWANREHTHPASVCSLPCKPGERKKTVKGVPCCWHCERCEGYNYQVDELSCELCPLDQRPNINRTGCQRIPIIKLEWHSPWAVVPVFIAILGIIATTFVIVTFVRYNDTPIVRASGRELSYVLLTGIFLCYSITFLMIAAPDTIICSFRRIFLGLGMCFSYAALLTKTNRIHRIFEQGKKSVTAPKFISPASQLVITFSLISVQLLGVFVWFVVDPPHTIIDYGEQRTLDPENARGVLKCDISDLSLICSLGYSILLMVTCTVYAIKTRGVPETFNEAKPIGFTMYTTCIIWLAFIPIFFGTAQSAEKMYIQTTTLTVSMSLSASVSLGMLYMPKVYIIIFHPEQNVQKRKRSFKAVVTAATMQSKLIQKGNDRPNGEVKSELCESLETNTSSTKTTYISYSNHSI
`CCOC(=O)Nc1ccc(S(=O)(=O)Nc2cc(C)nc(C)n2)cc1` registered a z-score of -0.12. With `Cc1cccc(NC(=S)NNC(=O)c2sccc2C)c1` the figure was 2.13; with `CCOc1c2ccc(C(=O)NCc3cc(C(F)(F)F)cc(C(F)(F)F)c3)cc2nn1C`, 0.112; with `CN(C(=O)CSc1nc2ccccc2n1CCc1ccccc1)C1CCS(=O)(=O)C1` (stereo not drawn), 0.483. With `Nn1c(SCC(=O)Nc2ccc3c(c2)OCO3)nnc1-c1ccc(Cl)cc1` the figure was -0.179. With `Cc1ccccc1C(=O)NNC(=S)NC(=O)COc1ccccc1` the figure was 4.25 (active); with `COc1ccc(CNC(=O)C2CCCN(c3nc4ccccc4o3)C2)c(OC)c1` (stereo not drawn), 0.18. In the case of `CNc1nc(Cl)nc(NC(C)(C)C)n1`, the z-score is 7.77 (active). `CN(C)S(=O)(=O)c1cccc(NC(=S)Nc2ccc(Cl)cc2Cl)c1`: the z-score is 7.58 (active). To `Cc1ccc(C(=O)NNC(=S)Nc2cccc3ccccc23)s1` belongs 1.65; to `COc1ccccc1OCCNc1nc2c(c(=O)n(C)c(=O)n2C)n1C`, 1.41; to `Cc1nnc2sc(SCc3ccccc3)nn2c1=O`, -0.0579. As for `CCc1ccccc1N(CC(=O)N/N=C/c1ccc(OC(=O)OC)c(OC)c1)S(C)(=O)=O`, the z-score is -0.214. For the molecule `O=C(Nc1ccccc1N1CCCC1)c1ccco1`, the z-score was -0.0103. Take `Cc1cccc(C(=O)NNC(=O)c2ccccc2)c1`: the z-score is -0.0133.

Take `Cc1ccc(C(=O)NC(=S)Nc2ccc(Oc3ccc(Cl)cc3)cc2)cc1`: the z-score is 0.157.

The molecule `Cc1ccc(N=Nc2ccc(O)c3ncccc23)cc1` registered a z-score of 2.05.

For `COc1ccc(/C=C2\C(=O)N(c3c(Cl)cc(Cl)cc3Cl)N=C2NC(=O)c2cccc([N+](=O)[O-])c2)cc1`, the z-score came to -0.0535. To `COc1ccc(OCC(=O)NC(=S)Nc2ccc(S(=O)(=O)Nc3cc(OC)nc(OC)n3)cc2)cc1` belongs -0.254; to `C=CCn1c(SCCOC)nc2c1c(=O)[nH]c(=O)n2C`, -0.444. To `CCCCCCC(=O)NC(Nc1ccc(S(N)(=O)=O)cc1)C(Cl)(Cl)Cl` (stereo not drawn) belongs -0.259. With `CC1(C)CC(NS(=O)(=O)c2ccc(S(=O)(=O)N3CCOCC3)cc2)CCO1` (stereo not drawn) the figure was 2.05; with `COc1ccccc1NC(=S)NCCc1ccccc1`, -0.188; with `COP(=O)(OC)c1nc(-c2cccc3ccccc23)oc1NCc1ccccc1`, -0.666. Molecule `COc1ccc2c(c1)c(=O)cc(-c1ccccc1)n2C` gave a z-score of -0.0758. Molecule `CCCCCC(=O)NC(=S)Nc1ccc(N2CCCCC2)c(Cl)c1` registered a z-score of -0.183. Regarding `COCCSc1ccccc1C(=O)NCc1ccco1`, the z-score came to 0.383. On to `CC(C)N=c1scc(-c2cccs2)n1/N=C/c1ccc(O)c(O)c1O`, for which the z-score was 4.07 (active). In turn, `O=C(COC(=O)c1ccccc1NC(=O)c1ccccc1)c1ccc([N+](=O)[O-])cc1` displayed a z-score of -0.202. In the case of `Cn1cc(S(=O)(=O)CC(=O)Nc2ccc(Br)cc2)c2ccccc21`, the z-score is -0.0267. To `Cc1cc(C(=O)N2CCN(c3ccccc3)CC2)no1` belongs 0.106; to `O=c1c2c3c(sc2nc2n1CCCC2)CCCC3`, -0.196; to `Cc1nnc(SCC(=O)Nc2ccc3c(c2)OCCO3)s1`, 0.669. `CC(=O)N1CCN(c2ccc(NCc3ccc(F)cc3)cc2)CC1` showed a z-score of 0.0515. As to `C=C(C)C1CC=C(C)/C(=N/NC(=S)Nc2ccccc2)C1` (stereo not drawn), the z-score amounted to 2.35. Molecule `CCCCn1c(-c2ccoc2C)n[nH]c1=S` showed a z-score of 0.216. On to `CCOC(=O)CSC1=Nc2ccccc2C2=NC(CC(=O)NCc3ccc(OC)cc3)C(=O)N12` (stereo not drawn), for which the z-score is 0.556.

Consider `CCN(C(=O)C1CCN(S(=O)(=O)c2cccc3nonc23)CC1)c1ccccc1`, for which the z-score was -0.39.

Molecule `Cc1ccc(-n2c(Cc3cccn3C)nnc2SCC(=O)Nc2cc(C)on2)cc1` displayed a z-score of -0.345. With `CCOc1ccc(NC(=O)Nc2cccs2)cc1` the figure was 2.37; with `Cc1nc2ccc(F)cc2cc1C(=O)NCc1ccco1`, -0.0284.

As for `CCNC(=S)NN(c1ccccc1)c1ccccc1`, the z-score was 0.837. To `OCc1ccc(O)c2ncccc12` belongs 0.138; to `CSC1=NSC2=NC(=O)/C(=C/c3coc4ccccc4c3=O)C(=N)N12`, 10.4 (active); to `Cc1ccc(-c2nnn(CC(=O)NCc3ccccc3)n2)c(-n2cnnn2)c1`, -0.255. With `O=C(N/N=C/c1ccc(-c2ccccc2[N+](=O)[O-])o1)c1cncc(Br)c1` the figure was -1.68; with `CCOC(=O)/C(N=Nc1c(Br)cc(Br)cc1Br)=C(\C)O`, 0.239; with `COCc1nnc(NC(=O)C(C)C)s1`, 3.48 (active). To `CC1CCc2nn(CC(=O)N3CCc4ccccc43)cc2C1` (stereo not drawn) belongs 0.16; to `O=C(O)C1CCCCC1C(=O)Nc1ccccc1Cl` (stereo not drawn), -0.189; to `COC(=O)Oc1cncc(C(=O)O)c1`, -0.0704.

`Cc1cc(Cl)ccc1NC(=S)NCc1ccc(Cl)cc1` registered a z-score of 0.0662. Molecule `O=C(Nc1cccc(Cl)c1)N(Cc1nc2ccccc2c(=O)[nH]1)C1CCCC1` yielded a z-score of -0.529. To `CCCCCCCn1ccc(=N)cc1` belongs -0.268; to `COc1cc(Cl)cc2c1Sc1ccccc1/C2=C/CCN(C)C`, 3.63 (active); to `CCOc1cc(CNCCSc2nnnn2C)cc(Br)c1OCc1ccc(F)cc1`, 0.297. `CC(=O)N1CCN(CC(O)COc2ccc(OCc3ccccc3)cc2)CC1` (stereo not drawn) yielded a z-score of 0.0259. In the case of `CCN(CC(=O)Nc1cccc(OC)c1)c1ncnc2sc(C)c(C)c12`, the z-score was -0.125. With `Cc1cc(C(=O)CSc2n[nH]c(N)n2)c(C)n1-c1cc(F)ccc1F` the figure was 6.6 (active); with `CCOc1ccc(-n2nnnc2-c2nc3ccccc3s2)cc1`, -0.319; with `O=C(CSc1ccc(Cl)cc1)N1CCN(c2ccc(Cl)cc2[N+](=O)[O-])CC1`, -0.109. The molecule `Cc1sc2ncnc(SC(C)C(=O)N3c4ccccc4Sc4ccccc43)c2c1C` (stereo not drawn) yielded a z-score of 2.19.

Molecule `OCCCc1nc2n(n1)C(c1ccccc1)C=C(c1ccc(F)cc1)N2` (stereo not drawn) showed a z-score of -1.33.

With `O=C(Nc1nc(-c2ccccc2)c(-c2ccccc2)o1)c1ccc(F)cc1`, the z-score was 13.5 (active).

Consider `CC(=O)Nc1c(-c2ccc(F)cc2)nc2ccccn12`, for which the z-score stood at 2.25. With `S=C(NCc1cccs1)Nc1cccc(Cl)c1`, the z-score was 4.52 (active).

Molecule `O=C(Nc1ccc(Cl)c(Cl)c1)Nc1cc(S(=O)(=O)N2CCOCC2)ccc1N1CCCC1` came in with a z-score of 0.00467. With `Cc1n[nH]c(C)c1S(=O)(=O)N(CC(=O)Nc1ccc2c(c1)OCCO2)c1ccc(C(C)C)cc1` the figure was -0.193; with `O=C(CSCC(=O)N1CCN(c2ccccc2)CC1)Nc1nc(-c2ccc(Cl)s2)cs1`, 0.16. Consider `N=c1c2c(-c3ccccc3)c(-c3ccccc3)n(Cc3ccco3)c2ncn1CCO`, for which the z-score is 0.759.

Turning to `CCCn1cc(NC(=O)C2CC(c3cccc(Br)c3)=NO2)cn1` (stereo not drawn), the z-score was -0.352. As for `COC(=O)c1ccc(Cl)c(NC(=O)CN(c2ccc(OC)c(OC)c2)S(C)(=O)=O)c1`, the z-score came out at 2.1. With `CCN(CCCNC(=O)CCNC(=O)Cn1cnc2ccccc2c1=O)c1ccccc1` the figure was 0.554; with `Nc1nc(CSC(=S)N2CCOCC2)nc(Nc2ccccc2)n1`, 2.25. To `N#CCCN(Cc1cccnc1)C(=O)Nc1ccccc1` belongs -0.271; to `CCCCC(=O)Nc1cc(C(=O)NCCc2ccccc2)ccc1Cl`, 0.145; to `OC(COCc1ccc2c(c1)OCO2)CN1CCN(Cc2ccccc2)CC1` (stereo not drawn), -0.00855. With `CCC(CC)C(=O)Nc1cc(OC)c(OC)cc1C(=O)O` the figure was -0.741; with `COc1ccc(C2C3=C(CC(C)(C)CC3=O)Nc3cc4c(cc32)OCO4)cc1` (stereo not drawn), -0.138; with `O=C(CC1NC2CCCCC2NC1=O)Nc1cccc(C(F)(F)F)c1` (stereo not drawn), 0.497. On to `O=C(NCC1CCCO1)c1ccc2c(=O)n(CC3CCCO3)c(=S)[nH]c2c1` (stereo not drawn), for which the z-score is 0.352.

Consider `CCc1nnc(NS(=O)(=O)c2ccc(N=Cc3c(C)[nH]n(-c4ccc(Cl)cc4)c3=O)cc2)s1`, for which the z-score worked out at -0.276. With `CC1CCC2(CC1)C(Nc1cccc(Cl)c1)=NC(=S)N2CC#N` (stereo not drawn) the figure was 2.23. With `CN1C(=O)c2ccccc2C(C(=O)NCC2CCCO2)C1c1c[nH]c2ccccc12` (stereo not drawn) the figure was -1.14. With `CC(C)[C@H](NC(=O)NCCc1ccc(Cl)cc1)C(=O)O` the figure was 0.54; with `Cc1ccc(C)c(NC(=O)CCC(=O)NNC(=O)c2cccc([N+](=O)[O-])c2)c1`, 0.265. As to `Cc1sc(NC(=O)C2C3CCC(O3)C2C(=O)O)c(C(=O)OC(C)C)c1-c1ccc(Cl)cc1` (stereo not drawn), the z-score was -0.429.

`COc1ccccc1NC(=O)CNS(=O)(=O)c1ccccc1` came in with a z-score of -0.239. For `CCn1c(/C=C2\C(=O)Nc3ccccc32)nc2ccccc2c1=O`, the z-score came to -0.221. With `Cc1cncn1CCc1nc2c3ccccc3nc(=S)n2[nH]1`, the z-score was -0.535. `CN(C)S(=O)(=O)c1cc(C(=O)O)c(NC2CCCCC2)cc1Cl` showed a z-score of -2.9. To `CC(=O)c1cccc(NC(=S)NC2CC2)c1` belongs -0.023; to `CCOC(=O)c1ccccc1NC(=O)Cc1ccccc1OC`, -0.663. With `CCOC(=O)c1sc(NC(=S)NC(=O)c2ccco2)nc1C` the figure was 7.57 (active); with `CC1SC(c2ccccc2Cl)NC1=O` (stereo not drawn), -0.0543. For the molecule `Cc1ccc(-c2c(C)sc(NC(=O)C3C4CCC(O4)C3C(=O)O)c2C(=O)OC(C)C)cc1` (stereo not drawn), the z-score was 4.99 (active). To `Cc1ccc(CNC(=S)Nc2ccc(OC(F)F)cc2C)cc1` belongs -0.531; to `CCN(CC)c1ccc(C(=O)N/N=C(\C)c2ccc(OC)c(OC)c2)cc1`, 0.585; to `c1cc2c3c(cccc3c1)C(N1CCN(C3=Nc4cccc5cccc3c45)CC1)=N2`, -0.0313. To `O=C(COc1ccc(Cl)cc1)Nc1nnc(-c2ccc3c(c2)CCCC3)o1` belongs -0.441; to `Cc1ccc(C(=O)N/C(=C/c2ccco2)C(=O)Nc2cccc(C)c2)cc1`, -0.287; to `Cc1cc(C)c(C)c(S(=O)(=O)NCc2ccc(C(=O)N3CCCCC3)cc2)c1C`, 0.249. Turning to `CCOc1ccc2nc(/N=C/c3c(C)[nH]n(-c4ccccc4)c3=O)sc2c1`, the z-score was 13.8 (active). `Cc1ccc(C2CC(c3cccs3)n3nc(N)nc3N2)cc1` (stereo not drawn) had a z-score of 0.263. With `Cc1cccc(C(=O)NC(=S)Nc2ccccc2C(F)(F)F)c1` the figure was 3.38 (active); with `Clc1ccc(Oc2cnc3ccccc3n2)cc1`, -0.22; with `NC(=S)N/N=C/c1ccccc1`, 0.103. `CCOC(=O)C1(C(=O)OCC)CC1c1ccccc1` (stereo not drawn) showed a z-score of -0.0513. With `O=C(CSc1nnc(NC(=O)C2CCC2)s1)Nc1ccc(N2CCOCC2)cc1`, the z-score is -0.322. The molecule `CCOC(=O)CSc1n[nH]c(NC(=O)c2cccc(C(F)(F)F)c2)n1` returned a z-score of -0.122.

In the case of `O=[N+]([O-])c1ccc(N2CCN(S(=O)(=O)c3ccc(Cl)cc3)CC2)cc1NCC1CCCO1` (stereo not drawn), the z-score was found to be -0.211.

In turn, `CCOc1ccc2nc(NC(=S)N(C)C)sc2c1` returned a z-score of -0.436. Regarding `COc1ccc(NC(=O)Nc2ccc(Br)cn2)cc1OC`, the z-score is -0.221.
